Each structure is given as a SMILES string. Calls of active or inactive are those of the source.

The target of experiment [1] is Albumin (Bos taurus) (UniProt P02769). The experiment is described as follows: compounds binding labelled BSA control protein – biochemical, small-molecule microarray, Alexa647 label, 635/667 nm fluorescence, artefact control for SMM control protein annotation, profiling panel (AID 1118).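 Further: score merges 667 nm emission intensity and signal-to-noise per printed compound spot.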 Conditions: BSA-A647 binding, fluorescence 635 nm, higher = more signal.
A short description of experiment [2]: probe aXIP binding to arrayed compounds – biochemical, NeuroSMM set, 635/667 nm fluorescence, primary screen (AID 1119).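 Further: probe is the protein aXip251-270 applied at 1 µg/mL to compound-printed slides; binding of probe to printed compounds measured as 667 nm fluorescence plus signal to noise.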 Conditions: small-molecule microarray, higher = more signal, called active from +8 up or from −8 down.
Experiment [3] in a line: probe aNOTCH3 binding on compound microarray – biochemical, small-molecule microarray, 635/667 nm fluorescence, primary screen (AID 1120).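 Further: probe is a biotin-tagged antibody raised against NOTCH3 rather than NOTCH3 protein; score merges spot fluorescence near 667 nm with spot signal to noise.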 The conditions noted are these: higher = more signal.
Experiment [4] in a line: probe aNOTCH2 binding on compound microarray – biochemical, small-molecule microarray, 635/667 nm fluorescence, primary screen (AID 1121).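 Further: score merges feature fluorescence read at 667 nm with its signal to noise.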 Conditions: higher = more signal.
Experiment [5] concerns the target Carbonic anhydrase 2 (Homo sapiens) (UniProt P00918). The experiment is described as follows: compounds binding carbonic anhydrase 2 – biochemical, small-molecule microarray, Alexa647-labelled CAII, profiling panel (AID 1122). The conditions noted are these: CAII-A647 binding fluorescence, higher = more signal.
Experiment [6] can be described thus: COS7 lysate on small-molecule microarray, probe aHis, 635 nm (AID 1123).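 Further: z-score combines 667nm fluorescence intensity with signal-to-noise per printed compound spot.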 The conditions noted are these: COS7 cell lysate, fluorescence, higher = more signal.
A short description of experiment [7]: probe aLAP1 signal on lysate-treated microarray – cell lysate, small-molecule microarray, COS7 lysate, primary screen (AID 1124).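 Further: lysate comes from COS7 cells expressing LAP1 and is applied at 0.3 µg/mL; score merges spot fluorescence near 667 nm with signal-to-noise over triplicate slides.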 The conditions noted are these: probe aLAP1, fluorescence, higher = more signal.
In experiment [8] the test system is Sam68 (KHDRBS1). The experiment is described as follows: compounds binding KHDRBS1 protein – biochemical, small-molecule microarray, 635 nm fluorescence, primary screen (AID 1125).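 Further: score merges 667 nm channel intensity with signal to noise over triplicate slides.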 Conditions: higher = more signal.
The subject of experiment [9] is Chordin-like protein 2 (CHRDL2). The experiment is described as follows: compounds binding chordin-like 2 – biochemical, small-molecule microarray, 635 nm fluorescence, primary screen (AID 1126).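 Further: printed compound slides probed with Chrdl2 protein at 4 µg/mL for 1 h at 4 C; score merges 667 nm emission intensity with signal to noise over three replicate slides.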 Conditions: fluorescence 635 nm, higher = more signal.
Experiment [10] addresses Concanavalin-A (Canavalia ensiformis) (UniProt P02866). The experiment is described as follows: compounds binding concanavalin A lectin – biochemical, small-molecule microarray, Alexa647 label, 635 nm, artefact control for SMM control protein annotation, primary screen (AID 1127).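 Further: z combines 667 nm emission intensity with signal-to-noise across three replicate slides.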 The conditions noted are these: ConA-A647 binding fluorescence, higher = more signal.

Concanavalin-A (Canavalia ensiformis), sequence (P02866 whole entry, looked up): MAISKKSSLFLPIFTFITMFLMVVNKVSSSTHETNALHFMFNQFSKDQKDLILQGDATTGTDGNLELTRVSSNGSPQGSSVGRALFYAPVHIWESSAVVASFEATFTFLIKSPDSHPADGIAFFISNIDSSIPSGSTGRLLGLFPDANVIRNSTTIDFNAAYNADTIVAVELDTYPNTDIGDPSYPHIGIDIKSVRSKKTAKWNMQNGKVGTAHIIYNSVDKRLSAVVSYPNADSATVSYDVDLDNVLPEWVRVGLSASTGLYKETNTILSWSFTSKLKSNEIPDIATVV
Albumin (Bos taurus), sequence (P02769 whole entry, looked up): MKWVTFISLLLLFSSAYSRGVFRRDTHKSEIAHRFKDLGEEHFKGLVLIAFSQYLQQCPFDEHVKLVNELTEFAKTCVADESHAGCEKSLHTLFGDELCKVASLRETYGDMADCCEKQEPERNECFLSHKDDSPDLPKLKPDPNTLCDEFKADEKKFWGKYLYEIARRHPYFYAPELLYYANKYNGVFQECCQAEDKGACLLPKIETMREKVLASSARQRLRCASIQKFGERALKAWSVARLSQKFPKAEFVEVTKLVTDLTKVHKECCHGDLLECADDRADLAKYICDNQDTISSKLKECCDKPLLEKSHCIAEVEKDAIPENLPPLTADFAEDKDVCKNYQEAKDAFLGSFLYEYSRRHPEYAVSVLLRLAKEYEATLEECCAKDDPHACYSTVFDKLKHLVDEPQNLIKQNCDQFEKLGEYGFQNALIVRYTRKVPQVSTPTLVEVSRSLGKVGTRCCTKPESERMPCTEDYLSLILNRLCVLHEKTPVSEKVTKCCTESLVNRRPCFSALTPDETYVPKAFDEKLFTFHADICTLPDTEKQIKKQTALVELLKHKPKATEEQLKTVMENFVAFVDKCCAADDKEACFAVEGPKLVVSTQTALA

As to `O=C(CS)NCCCCCCNC(=O)[C@@H]1C[C@@H]2C(=O)N3CCC[C@H]3C(=O)N2[C@@H]1c1ccc(O)cc1`, the composite z-score was -0.766 in [1]; -0.273 in experiment [3]; -0.116 in experiment [4]; 0.645 in [5]; 2.88 in [6]; 0.827 in experiment [7]. For the same compound, the composite z-score in experiment [8] came to 0.5; in experiment [9] it was 0.361; in experiment [10] it was 0.443. For the same compound, the composite Z-score in [2] was 3.04 (inactive).
In the case of `N#Cc1ccc(NN2C(C(O)c3cccs3)C=CC3C(=O)N(c4ccccc4)C(=O)C32)cc1` (stereo not given), the composite z-score in experiment [1] was 0.536; in [3], 0.144; in experiment [4], -0.0136; in experiment [5] it was 0.817; in experiment [6] it was 2.28; in [7] it was 0.672. Besides, the values for the composite z-score in experiment [8], in experiment [9] and in [10] were 1.01, -0.0869 and 1.02, respectively. The composite Z-score in experiment [2] was 0.388 (inactive).
Regarding `COC(=O)C[C@@H]1C[C@H](C)[C@]2(O1)C(=O)N(Cc1ccccc1)c1ccc(NC(C)=O)cc12`, the composite z-score in experiment [1] is -0.211; in experiment [3], -0.116; in experiment [4] it was -0.185; in [5] it was -0.153; in experiment [6], 0.117; in [7] it was -0.0791. In addition, the results for the composite z-score in experiment [8], in [9] and in experiment [10] were -0.506, 0.343 and 0.0104, respectively. For the same compound, the composite Z-score in experiment [2] is -0.209 (inactive).
Consider `C=CCC(OC(C)=O)[C@@H]1[C@@H](N(Cc2ccc(-c3ccccc3)cc2)C(=O)Cc2ccc(OC)cc2)c2cc(OCCCO)ccc2N1C(=O)c1ccc2ccccc2n1` (stereo not given in full), for which the composite z-score in [1] was 0.0184; in experiment [3] it was 0.0522; in experiment [4] it was -0.182; in experiment [5], 0.195; in [6], 0.514; in [7], 0.123. The results for the composite z-score in experiment [8], in experiment [9] and in [10] were -0.959, 0.0504 and 0.177, respectively. The composite Z-score in [2] is 0.245 (inactive).
Turning to `C=CCNC(=O)[C@@H]1[C@H]2C(=O)O[C@H](c3ccccc3)[C@H](c3ccccc3)N2[C@H](c2ccccc2OCCO)[C@@]12C(=O)Nc1ccc(C#CC3=CCCCC3)cc12`, the composite z-score in experiment [1] was 0.482; in [3], 0.0105; in experiment [4], -0.0907; in experiment [5] it was 0.271; in [6] it was 2.18; in [7] it was 0.536. For the same compound, the composite z-score in experiment [8] was 1.3; in [9], 0.436; in experiment [10], 0.99. In experiment [2], the composite Z-score was -0.224 (inactive).
Turning to `Cc1ccc(S[C@]2(C(=O)NCc3ccccc3)CC(=O)N(Cc3ccccc3Cl)[C@@H]2c2ccc(CO)cc2I)cc1`, the composite z-score in [1] is 0.451; in experiment [3], -0.275; in experiment [4], -0.198; in experiment [5], 0.721; in experiment [6], 0.616; in experiment [7] it was 0.198. For the same compound, the composite z-score was -0.414 in [8], -1.03 in [9] and -0.139 in experiment [10]. Also, the composite Z-score in experiment [2] was -0.422 (inactive).
Take `CC(C)C[C@@H]1NC(=O)[C@H]2C[C@@H](C(=O)NCCCCCCNC(=O)CS)[C@@H](c3cccc(OCCO)c3)N2C1=O`: the composite z-score in [1] was -0.641; in [3], 0.0493; in [4], -0.132; in experiment [5], 0.338; in experiment [6], 1.68; in [7], 0.995. Besides, the composite z-score was found to be 1.22 in [8], 1.41 in [9] and 1.17 in experiment [10]. Moreover, in [2], the composite Z-score was 0.156 (inactive).
For `CC1=C2[C@@H](CCc3ccccc3)OB(O)C[C@@H]2n2c(=O)n(-c3ccccc3)c(=O)n2C1`, the composite z-score in experiment [1] was 0.201; in [3] it was 0.199; in experiment [4], -0.11; in [5], 0.478; in experiment [6], 0.224; in experiment [7] it was 0.0327. The values for the composite z-score in experiment [8], in experiment [9] and in experiment [10] were 0.617, 0.469 and 1, respectively. Also, the composite Z-score in [2] was 0.131 (inactive).
As for `COCCOC(=O)N1C(=O)[C@@]2(c3cc(C#CCC(C(=O)OC)C(=O)OC)ccc31)[C@H](C(=O)N1CCN(c3ncccn3)CC1)[C@H]1C(=O)O[C@H](c3ccccc3)[C@H](c3ccccc3)N1[C@@H]2c1ccc(OCCO)cc1`, the composite z-score in [1] is 0.727; in experiment [3], 0.0097; in experiment [4] it was -0.14; in [5] it was 0.323; in [6], 1.35; in experiment [7], 0.522. The composite z-score in experiment [8] worked out at 1.3; in experiment [9] it was 0.17; in experiment [10], 1.09. Besides, the composite Z-score in [2] was 1.44 (inactive).
Take `CCOC(=O)C1=CCC(c2ccc(C#N)cc2)N(S(=O)(=O)c2ccc(C)cc2)C1` (stereo not given): the composite z-score in experiment [1] was found to be 0.886; in experiment [3], 0.1; in [4], 0.188; in experiment [5], 0.695; in experiment [6], 1.63; in [7] it was 1.18. Further, the composite z-score in [8] was 1.3; in experiment [9], -0.1; in [10], 1.14. Further, the composite Z-score in experiment [2] is 0.356 (inactive).
`CCCCCCc1nc(CCCc2cc3c(c(CCCCCC)n2)[Si](C(C)C)(C(C)C)OC3)cc2c1[Si](C(C)C)(C(C)C)OC2`: the composite z-score was -1.17 in experiment [1]; -0.0427 in [3]; -0.0649 in experiment [4]; -0.567 in experiment [5]; 0.111 in experiment [6]; 0.0313 in [7]. The composite z-score in experiment [8] is -0.641; in experiment [9], 0.21; in experiment [10], -0.569. Further, in experiment [2], the composite Z-score was -0.295 (inactive).
With `N[C@@H](Cc1ccccc1)Cn1cc(-c2ccccc2)nn1`, the composite z-score in experiment [1] was 0.656; in [3], 0.0879; in experiment [4] it was -0.053; in experiment [5], -0.062; in experiment [6], 0.281; in experiment [7] it was 0.954. The composite z-score in [8] was 0.406; in [9], 0.53; in [10], -0.109. Besides, the composite Z-score in experiment [2] was -0.254 (inactive).
As to `CCC(CC)C(O)C1C=CC2C(=O)N(c3ccccc3)C(=O)C2N1Nc1ccc(C#N)cc1` (stereo not given), the composite z-score in [1] was 1.09; in [3] it was 0.628; in [4] it was 0.241; in experiment [5], 0.729; in experiment [6], 2.61; in [7], -0.266. Besides, the composite z-score in experiment [8] stood at 1.3; in experiment [9] it was 0.158; in experiment [10] it was 1.23. For the same compound, in experiment [2], the composite Z-score was 0.35 (inactive).
Consider `CC(C)C(=C=CC[C@H](O)c1ccccc1OCCO)C[C@H](O)c1ccccn1`, for which the composite z-score is 0.161 in [1]; 0.395 in experiment [3]; -0.0488 in experiment [4]; 0.632 in [5]; 0.559 in [6]; 1.61 in [7]. Further, the composite z-score in experiment [8] was 0.861; in experiment [9], -0.161; in experiment [10], -0.0625. Also, the composite Z-score in [2] is 0.41 (inactive).
Turning to `O=C1OCCC=C[C@H]2OC34C=CCN(c5ccc6ccccc6c5)C(=O)[C@H]3N(CCCCCO)C(=O)[C@@H]4C12` (stereo not given in full), the composite z-score in [1] was 0.388; in experiment [3], -0.0647; in experiment [4], -0.0443; in [5] it was 0.897; in experiment [6] it was 2.11; in [7] it was 0.859. The composite z-score is -0.222 in experiment [8], 0.254 in experiment [9] and -0.119 in experiment [10]. Besides, in [2], the composite Z-score is 1.1 (inactive).
As for `COc1ccc([Si](C)(C)[C@H]2[C@H](CCn3cc([C@H](O)c4ccccc4)nn3)O[C@@]3(C(=O)N(Cc4cccc(N5CCC5=O)c4)c4ccccc43)[C@@H]2C)cc1`, the composite z-score was 0.31 in experiment [1]; -0.219 in experiment [3]; -0.245 in [4]; 0.115 in [5]; 1.12 in experiment [6]; -0.166 in experiment [7]. Further, the values for the composite z-score in experiment [8], in experiment [9] and in [10] were 0.316, 0.317 and 0.47, respectively. The composite Z-score in experiment [2] was -0.0916 (inactive).
Turning to `COCCCNC(=O)[C@@]1(C)c2ccccc2C(=O)N(Cc2cc(C(F)(F)F)cc(C(F)(F)F)c2)[C@H]1c1ccc(CO)cc1`, the composite z-score is -0.0502 in experiment [1]; -0.256 in [3]; -0.0173 in experiment [4]; 0.74 in experiment [5]; 1.68 in experiment [6]; -0.066 in [7]. Moreover, the values for the composite z-score in experiment [8], in [9] and in [10] were -0.21, -2.46 and 0.851, respectively. For the same compound, the composite Z-score in experiment [2] was 0.318 (inactive).

Values taken from PubChem BioAssay.
